Data reported in PubChem BioAssay AID1259422 (The Scripps Research Institute Molecular Screening Center, 2018).
Among all 640,000 compounds or so, about 9,300 (1.5%) were called active. Rule as the data show it: active = inhibition above about 32%; inactive = the rest. The full list was thinned out, with actives kept by preference.

Experiment: TEAD-YAP interaction inhibition, primary screen, TEAD-YAP interaction inhibitor project, luminescence, HEK-TIYL cells (AID 1259422);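 also: 0% = median of test compound wells and 100% = reference inhibitor wells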
Conditions: TEAD-Gal4/YAP UAS-luciferase luminescence, at 9.12 µM, hits give high values

Compound	inhibition
Cc1ccc2nc3c(nc2c1)C(=O)c1ccccc1-3	46.8% (active)
COC(=O)c1cc(NC(=O)Nc2cc(Cl)ccc2OC)cc(C(=O)OC)c1	0.04% (inactive)
COc1ccc2ncc(S(=O)(=O)c3ccc(C)cc3)c(N3CCOCC3)c2c1	-1.64% (inactive)
Cc1ccc(-c2csc(Nc3ccccc3)n2)c(C)c1	-65% (inactive)
CCN(CC)C(=O)C1CCCN(c2nc(NCCN(C(C)C)C(C)C)c3ncn(-c4ccsc4)c3n2)C1 (centres undefined)	36.7% (active)
Cc1ccc(Nc2nc(-c3ccccc3Cl)nc3ccccc23)cc1Cl	9.51% (inactive)
C=C(C)C1C=C(C)/C(=N/NC(=O)c2ccc(N3CCCC3=O)cc2)CC1 (centres undefined)	0.92% (inactive)
COc1ccccc1N1CCN(C(=O)CSCc2ccccc2C)CC1	-42.5% (inactive)
Cc1ccc(/C=C2\SC(=S)N(c3cccc(O)c3)C2=O)o1	-1.97% (inactive)
O=c1cc(Nc2ccc(Br)cc2)c2ccccc2o1	0.69% (inactive)
COc1cccc(-c2cnnc(N(C)CCC3CCOCC3)n2)c1	-25.5% (inactive)
O=C(NCC1CCC2(CCN(Cc3ccccc3)CC2)O1)c1ccc(F)c(Cl)c1 (centres undefined)	-14.8% (inactive)
CC(=O)Oc1ccc(/C=C2\N=C(c3ccccc3F)OC2=O)cc1	-4.17% (inactive)
Cc1cc(C)c2c(NCc3ccccc3F)n[nH]c2n1	-16.5% (inactive)
CCN1CCN(C(=O)c2sc3nc(C)nc(N4CCN(c5ccccn5)CC4)c3c2C)CC1	-1.03% (inactive)
CC(C)=CC(=O)Nc1ccc2c(c1)OCCO2	12.2% (inactive)
COCCNC(=O)/C(=C/c1cccc([N+](=O)[O-])c1)c1ccccc1	-2.61% (inactive)
COc1cc(C(=O)N/N=C/c2c(Cl)[nH]c(=O)n2-c2ccccc2)cc(OC)c1OC	72.6% (active)
N#Cc1ccsc1NC(=O)COC(=O)CC12CC3CC(CC(C3)C1)C2	-33.5% (inactive)
Cc1ccc(NC(=O)c2ccccc2Br)cc1C	-49% (inactive)
CCOC(=O)C1=C(C)NC2=C(C(=O)c3ccccc32)C1c1cc(Br)c(OC)c(OC)c1 (centres undefined)	57.2% (active)
CN(C)c1nc(N)nc(CSc2nnnn2-c2cccc3ccccc23)n1	35.1% (active)
Cc1[nH]c2ccccc2c1CCNC(=O)/C(=C/c1ccccc1)NC(=O)c1cccc(Br)c1	2.37% (inactive)
CN(CCO)c1ccc(/C=N/Nc2nncc3ccccc23)cc1	76.3% (active)

Compound	inhibition
CC(C)CC(NC(=O)C(Cc1ccccc1)NC(=O)OC(C)(C)C)C(=O)O (centres undefined)	1.85% (inactive)
Cc1ccc(CC(=O)Nc2ncccn2)cc1	1.2% (inactive)
COc1cccc(-c2nc3ccccc3c(=O)n2NC(=O)c2cccc(C)c2)c1	5.37% (inactive)
COC(=O)C1=C(C)NC2=C(C(=O)c3ccccc32)C1c1ccc(OC)cc1 (centres undefined)	-0.11% (inactive)
C=C(Br)Cn1c(C(C)O)nc2ccccc21 (centres undefined)	1.71% (inactive)
CC(NS(=O)(=O)c1cc(Cl)ccc1Cl)C(=O)Nc1ccc2c(c1)OCCO2 (centres undefined)	-9.66% (inactive)
CC(=O)N(C1=C(N2CCOCC2)C(=O)c2ccccc2C1=O)C1CCCCC1	13.4% (inactive)
CCN(c1cccc(C)c1)S(=O)(=O)c1cc(C(=O)Nc2ccc(Oc3ccccc3)cc2)ccc1F	35.4% (active)
c1ccc2c(N3CCCCCC3)nc(CN3CCCCC3)nc2c1	3.64% (inactive)
CCOc1ccc(-c2cc(C(=O)N/N=C/c3c[nH]c4ccccc34)[nH]n2)cc1	55.9% (active)
CN(C)CCCn1c(-c2ccc(Cl)cc2)csc1=Nc1ccccc1	5.26% (inactive)
Cc1ccc2oc(=O)c3cnn(CC(=O)N4CCN(c5cccc(Cl)c5)CC4)c3c2c1	0.74% (inactive)
CCS(=O)(=O)N1CCN(c2cccc(Cl)c2)CC1	4.72% (inactive)
Cc1cc(CNC(=O)c2cc(COc3ccc4ncccc4c3)on2)nn1C	12.1% (inactive)
Cn1c(=O)n(CC(=O)Nc2ccc(F)cc2)c(=O)c2ccccc21	14% (inactive)
CCN(CC)c1ccc2cc(-c3nc4ccc(Cl)cc4[nH]3)c(=O)oc2c1	25.2% (inactive)
COc1ccc(-c2coc3cc(OCCN4CCOCC4)ccc3c2=O)cc1OC	33% (active)
COc1cc(NC(=O)c2sc3ncn(Cc4ccccc4Cl)c(=O)c3c2C)cc(OC)c1OC	0.99% (inactive)
O=C(N/N=C/c1ccc(Cl)cc1)c1ccccc1F	-4.81% (inactive)
COc1ccc(-c2csc(N3CCC(C)CC3)n2)cc1	-61.1% (inactive)
Cc1cc(C)n2nc(SCC(=O)NCCCN3CCCC3=O)nc2n1	6.95% (inactive)
CCN(CC)c1ccc2cc(-c3nc4ccccc4[nH]3)c(=N)oc2c1	76.8% (active)
CCOC(=O)CC(=O)CSc1nc2c(sc(=S)n2-c2ccc(Cl)c(C)c2)c(=O)n1-c1ccccc1OC	0.42% (inactive)
Cc1cc(OCc2nc(SCC(=O)N(C)C)n[nH]2)ccc1Cl	-1.92% (inactive)

Compound	inhibition
CNC(=O)c1ccccc1Nc1cc(Nc2ccc(N3CCOCC3)cc2OC)ncc1F	6.22% (inactive)
CC(C)(C)NC(=O)CCc1nc(-c2ccc(C(C)(C)C)cc2)no1	50.6% (active)
CC(C)[C@@H](CO)Nc1ccc2ncc(-c3ccc(C#N)cc3)n2n1	29.7% (inactive)
Cc1cc(NC(=O)c2cccs2)ncc1NC(=O)c1ccccc1F	-50.5% (inactive)
COc1ccc(Cl)cc1Nc1nc(N2CCOCC2)c2ccccc2n1	15.6% (inactive)
CC(=O)Oc1ccc(N(C(C)=O)S(=O)(=O)c2c(C)cc(C)cc2C)cc1	-4.17% (inactive)
COc1cccc(C(=O)NC(=S)Nc2ccc(Br)c(C)n2)c1	-5.25% (inactive)
COCCNC(=O)Cn1cnc2c(nnn2-c2ccc(Cl)cc2)c1=O	2.42% (inactive)
CC(=O)Oc1cc(C(=O)Nc2cccc(C#N)c2)cc(C(=O)Nc2cccc(C#N)c2)c1	-1.56% (inactive)
Cn1cc(-c2cc(Nc3ccc(-n4cnc(N5CCC(O)CC5)n4)cc3)ncc2Cl)cn1	0.35% (inactive)
CN(C)c1cc(C(=O)N2CCN(C(=O)C(C)(C)C)CC2)nc(N(C)C)n1	0.22% (inactive)
O=C(NCc1ccco1)c1ccc(N2CC3CC(C2)c2cccc(=O)n2C3)c(NC(=S)Nc2ccc(Cl)cc2Cl)c1 (centres undefined)	-0.4% (inactive)
Cn1c(-c2ccco2)nc2cc3ccccc3cc21	90.5% (active)
CC1CCCC(NC(=O)C(C)n2c(=O)c3cccn3c3cccnc32)C1C (centres undefined)	3.19% (inactive)
O=[N+]([O-])c1ccc(NC(=S)Nc2ccc(Br)cn2)cc1	2.08% (inactive)
COc1ccc(CNC(=O)CCc2c(C)nc3cc(-c4ccccc4)nn3c2C)cc1	2.84% (inactive)
OCCNc1ncnc2nc(-c3ccccc3)[nH]c12	6.88% (inactive)
NC(=O)c1ccc(-c2nc(NCCO)c3ncn(-c4ccsc4)c3n2)cc1	18.6% (inactive)
Cc1cc(NC(=O)c2c(F)cccc2Cl)ccc1N1CCCCC1=O	-2.91% (inactive)
COc1ccc(NC(=O)CNC(=O)Cn2cnc3sc(C)cc3c2=O)c(OC)c1	7.78% (inactive)
CCOC(=O)N1CCc2c(sc(NC(=O)CCSc3ccccc3)c2C#N)C1	44.1% (active)
N#Cc1cc(-c2ccnc(Nc3ccc(-n4cnc(-c5ccccn5)n4)cc3)n2)cc(N2CCOCC2)c1	43.5% (active)
CCOc1ccc(C2C(C#N)=C(N)N(c3cccc([N+](=O)[O-])c3)C3=C2C(=O)CC(C)(C)C3)cc1 (centres undefined)	-5.19% (inactive)
O=C(CN1CCN(Cc2nc(-c3ccco3)cs2)CC1)NCc1ccc2c(c1)OCO2	-0.64% (inactive)

Compound	inhibition
CC(=O)Nc1ccc2nc3c(cc2c1)[nH]c1ccccc13	32.4% (active)
O=C1NC2(CCN(C(=O)CCn3ncc4ccccc43)CC2)Nc2ccccc21	-11.1% (inactive)
Cc1ccc(-c2ncn(-c3ccc(Nc4ncc(F)c(-c5cccc(N6CCOCC6)c5)n4)cc3)n2)cn1	28.1% (inactive)
Cc1ccc2c(c1)NC(=O)C(CC(=O)NCCN(C)C1CCCCC1)O2 (centres undefined)	-13.3% (inactive)
c1ccc(Nc2nc(Nc3ccc(N4CCOCC4)cc3)c3ncn(-c4ccccc4)c3n2)cc1	3.79% (inactive)
CC1(C2CCN(C(=O)c3ccc(N4CCCCC4)cc3)CC2)NC(=O)NC1=O (centres undefined)	-7.9% (inactive)
COc1ccccc1NC(=O)Cn1ccc2ccccc2c1=O	-0.57% (inactive)
CC(=O)Nc1ccc(Nc2cc(C)nc(-n3nc(C)cc3C)n2)cc1	36% (active)
Cc1cc(C)cc(N2C(=O)N(c3cccc(Cl)c3)C3CS(=O)(=O)CC32)c1 (centres undefined)	-20.4% (inactive)
COc1ccc(-c2nc(NCc3ccccc3)c3ncn(Cc4ccc(C(F)(F)F)cc4)c3n2)cc1	5.78% (inactive)
COc1cccc2cc(C(=O)Nc3cccc4ccccc34)c(=N)oc12	-5.43% (inactive)
CCOC(=O)c1cnc2c(C)c(C)ccc2c1NCCCN(C)C	81.7% (active)
COc1ccc(-c2nc3ncnc(NCc4ccccc4)c3[nH]2)cn1	45% (active)
COc1ccccc1NC(=O)COC(=O)C(C)N1C(=O)C(=O)c2ccccc21 (centres undefined)	13.1% (inactive)
Cc1cccc2nc(NC(=O)c3ccnn3C)sc12	-7.31% (inactive)
Cc1cnc(Nc2ccc3ncccc3c2)nc1Nc1ccccc1	29.6% (inactive)
O=C(NNc1nc(-c2cc3ccccc3oc2=O)cs1)c1ccccc1	-15% (inactive)
O=C(CSCc1cc2cccc3c2n(c1=O)CCC3)NCc1ccncc1	8.05% (inactive)
O=c1c(C=Nc2ccc(Cl)cc2)c(Nc2ccccc2)nc2ccccn12	-17.1% (inactive)
COc1c(C)cccc1C1=N/C(=C\c2cccc([N+](=O)[O-])c2)C(=O)O1	9.8% (inactive)
O=C(Cc1ccsc1)N1CCC[C@@H]2CN(C/C=C/c3ccccc3)CC[C@H]21	-4.71% (inactive)
COc1ccccc1N1CCN(c2ncnc3sc(C(=O)N4CCCCC4C)c(C)c23)CC1 (centres undefined)	6.82% (inactive)
